Data on nine targets can be found in the supplement of paper PMC10849652.

Holding throughout (experiment): log2 fold change, soluble protein after heating vs DMSO (PISA); higher = thermal stabilisation; K562 lysate, 10 uM; active = over 0.2 and 3.5 SD of the protein, either way, in both replicates (recomputed)
Compound in test [1]: NCC(=O)Nc1ccc(-n2nc(C(F)(F)F)cc2-c2ccc3c(ccc4ccccc43)c2)cc1
The essentials: (§1)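 Pellets of K562 cells were dounce-homogenised in PBS pH 7.4 with 1 mM MgCl2, and the crude extract was held at 1 mg/mL protein for a 30 min treatment with 10 μM compound. Aliquots were heated for 3 min over 48°C-58°C and pooled before NP-40 was added to 0.5% at 4°C. The supernatant from 21,000xg for 90 min was quantified by TMTpro 16plex LC-MS/MS with channel sums equalised. Values are reported from duplicates as log-two fold change in thermal stability relative to solvent controls.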

Compound in another test: O=C(CCCCCCC(=O)Nc1ccccc1)NO [vorinostat]
The gist of the method: as §1

Compound in the next test: O=C(O)c1ccc2c(c1)nc(Nc1cccc(Cl)c1)c1ccncc12 [silmitasertib]
The gist of the method:
as §1

Compound in test [2]: O=C1NC(=O)C(c2cnc3ccccn23)=C1c1cn2c3c(cc(F)cc13)CN(C(=O)N1CCCCC1)CC2
The essentials: as §1

Compound in the next test: c1cn2cc(-c3ccc4cn[nH]c4c3)nc(Nc3ccc(N4CCOCC4)cc3)c2n1 [entospletinib]
The essentials: as §1

The full data set covers some 8,800 targets. This sample favours those with a hit. About 0.5% of all pairs of compound and target were hits. A number with no mark means an inactive call.

UniProt Q9H0N5, sequence (Q9H0N5 whole entry, looked up): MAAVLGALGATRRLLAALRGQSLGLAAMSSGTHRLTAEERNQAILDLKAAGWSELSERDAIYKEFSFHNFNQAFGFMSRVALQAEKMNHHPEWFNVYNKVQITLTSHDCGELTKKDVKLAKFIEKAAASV
UniProt Q13362, sequence (Q13362 whole entry, looked up): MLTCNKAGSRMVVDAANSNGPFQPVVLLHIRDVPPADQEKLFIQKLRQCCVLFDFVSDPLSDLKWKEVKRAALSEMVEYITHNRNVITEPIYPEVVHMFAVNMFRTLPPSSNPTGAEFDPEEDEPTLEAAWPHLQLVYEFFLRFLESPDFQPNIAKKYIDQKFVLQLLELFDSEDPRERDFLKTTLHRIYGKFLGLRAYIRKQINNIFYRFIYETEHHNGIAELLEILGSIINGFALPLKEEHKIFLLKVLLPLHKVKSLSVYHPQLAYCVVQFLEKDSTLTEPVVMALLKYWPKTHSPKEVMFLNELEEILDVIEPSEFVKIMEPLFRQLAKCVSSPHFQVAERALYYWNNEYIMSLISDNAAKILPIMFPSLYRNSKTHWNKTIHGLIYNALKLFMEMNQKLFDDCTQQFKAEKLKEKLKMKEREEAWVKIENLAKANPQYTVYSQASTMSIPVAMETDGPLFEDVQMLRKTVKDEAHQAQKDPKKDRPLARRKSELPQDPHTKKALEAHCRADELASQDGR
UniProt Q9P215, sequence (Q9P215 whole entry, looked up): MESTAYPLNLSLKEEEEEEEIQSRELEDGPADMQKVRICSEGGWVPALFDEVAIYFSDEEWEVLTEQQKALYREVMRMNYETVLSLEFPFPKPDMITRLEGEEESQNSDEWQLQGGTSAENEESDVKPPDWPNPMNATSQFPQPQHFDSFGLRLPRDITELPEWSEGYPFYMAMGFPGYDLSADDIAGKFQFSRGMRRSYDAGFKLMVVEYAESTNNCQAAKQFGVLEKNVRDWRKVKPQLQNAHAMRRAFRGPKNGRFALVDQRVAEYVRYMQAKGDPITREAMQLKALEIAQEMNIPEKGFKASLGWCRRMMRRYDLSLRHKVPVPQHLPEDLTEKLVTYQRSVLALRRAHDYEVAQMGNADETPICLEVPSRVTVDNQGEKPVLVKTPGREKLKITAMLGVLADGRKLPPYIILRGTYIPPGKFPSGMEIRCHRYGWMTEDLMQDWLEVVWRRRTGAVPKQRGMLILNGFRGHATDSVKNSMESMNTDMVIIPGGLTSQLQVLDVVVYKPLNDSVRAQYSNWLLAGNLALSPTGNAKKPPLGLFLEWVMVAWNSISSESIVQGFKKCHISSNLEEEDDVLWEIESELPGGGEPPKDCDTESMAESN
UniProt Q14671, sequence (Q14671 whole entry, looked up): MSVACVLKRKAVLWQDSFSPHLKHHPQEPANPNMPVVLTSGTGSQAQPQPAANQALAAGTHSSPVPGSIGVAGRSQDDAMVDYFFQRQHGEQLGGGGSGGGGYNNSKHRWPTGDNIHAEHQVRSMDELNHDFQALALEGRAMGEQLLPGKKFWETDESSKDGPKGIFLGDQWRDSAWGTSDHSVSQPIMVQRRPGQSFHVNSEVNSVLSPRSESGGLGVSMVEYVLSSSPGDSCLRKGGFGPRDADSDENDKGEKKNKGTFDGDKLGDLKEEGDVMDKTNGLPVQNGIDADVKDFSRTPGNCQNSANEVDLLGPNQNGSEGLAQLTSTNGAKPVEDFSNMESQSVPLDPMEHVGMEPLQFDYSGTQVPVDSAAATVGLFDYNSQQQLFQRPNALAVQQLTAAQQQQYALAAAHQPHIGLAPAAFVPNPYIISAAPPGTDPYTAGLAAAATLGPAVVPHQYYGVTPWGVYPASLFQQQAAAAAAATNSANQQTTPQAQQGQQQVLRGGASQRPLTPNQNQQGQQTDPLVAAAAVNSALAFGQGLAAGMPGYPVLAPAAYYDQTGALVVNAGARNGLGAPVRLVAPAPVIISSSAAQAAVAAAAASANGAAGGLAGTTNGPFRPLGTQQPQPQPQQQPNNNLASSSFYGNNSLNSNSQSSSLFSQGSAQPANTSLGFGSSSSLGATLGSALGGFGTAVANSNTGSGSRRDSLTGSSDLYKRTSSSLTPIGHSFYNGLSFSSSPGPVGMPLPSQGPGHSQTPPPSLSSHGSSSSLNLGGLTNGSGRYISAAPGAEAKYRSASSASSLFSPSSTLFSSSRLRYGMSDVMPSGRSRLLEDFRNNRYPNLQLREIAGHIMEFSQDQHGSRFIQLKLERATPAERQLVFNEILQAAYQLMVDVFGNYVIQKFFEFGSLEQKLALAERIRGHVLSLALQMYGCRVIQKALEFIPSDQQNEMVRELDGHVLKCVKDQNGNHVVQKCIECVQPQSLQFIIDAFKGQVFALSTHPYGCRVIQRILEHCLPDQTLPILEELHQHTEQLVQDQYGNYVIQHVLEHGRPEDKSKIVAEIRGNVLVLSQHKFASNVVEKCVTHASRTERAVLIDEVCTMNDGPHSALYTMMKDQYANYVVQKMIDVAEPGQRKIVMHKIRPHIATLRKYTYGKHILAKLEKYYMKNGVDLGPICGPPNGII
UniProt Q9H4Z3, sequence (Q9H4Z3 whole entry, looked up): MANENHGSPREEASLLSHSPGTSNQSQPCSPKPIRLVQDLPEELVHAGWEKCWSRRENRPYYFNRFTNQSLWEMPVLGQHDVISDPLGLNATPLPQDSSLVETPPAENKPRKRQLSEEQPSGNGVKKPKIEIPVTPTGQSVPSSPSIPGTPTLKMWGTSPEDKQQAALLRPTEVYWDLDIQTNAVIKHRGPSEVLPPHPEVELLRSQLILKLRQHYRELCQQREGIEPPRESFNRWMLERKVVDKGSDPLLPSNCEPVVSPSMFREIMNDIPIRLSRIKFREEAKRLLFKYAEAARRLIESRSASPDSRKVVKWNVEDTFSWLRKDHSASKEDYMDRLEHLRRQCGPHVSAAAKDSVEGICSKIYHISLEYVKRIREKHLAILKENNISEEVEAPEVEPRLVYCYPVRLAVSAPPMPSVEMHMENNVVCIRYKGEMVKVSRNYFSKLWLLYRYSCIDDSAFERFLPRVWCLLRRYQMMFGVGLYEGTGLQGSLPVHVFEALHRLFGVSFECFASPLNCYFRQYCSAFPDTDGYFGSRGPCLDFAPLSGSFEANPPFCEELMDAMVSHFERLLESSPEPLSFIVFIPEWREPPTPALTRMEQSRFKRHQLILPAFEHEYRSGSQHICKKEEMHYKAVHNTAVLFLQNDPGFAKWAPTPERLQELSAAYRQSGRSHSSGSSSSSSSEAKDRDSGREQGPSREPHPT
UniProt Q14289, sequence (Q14289 whole entry, looked up): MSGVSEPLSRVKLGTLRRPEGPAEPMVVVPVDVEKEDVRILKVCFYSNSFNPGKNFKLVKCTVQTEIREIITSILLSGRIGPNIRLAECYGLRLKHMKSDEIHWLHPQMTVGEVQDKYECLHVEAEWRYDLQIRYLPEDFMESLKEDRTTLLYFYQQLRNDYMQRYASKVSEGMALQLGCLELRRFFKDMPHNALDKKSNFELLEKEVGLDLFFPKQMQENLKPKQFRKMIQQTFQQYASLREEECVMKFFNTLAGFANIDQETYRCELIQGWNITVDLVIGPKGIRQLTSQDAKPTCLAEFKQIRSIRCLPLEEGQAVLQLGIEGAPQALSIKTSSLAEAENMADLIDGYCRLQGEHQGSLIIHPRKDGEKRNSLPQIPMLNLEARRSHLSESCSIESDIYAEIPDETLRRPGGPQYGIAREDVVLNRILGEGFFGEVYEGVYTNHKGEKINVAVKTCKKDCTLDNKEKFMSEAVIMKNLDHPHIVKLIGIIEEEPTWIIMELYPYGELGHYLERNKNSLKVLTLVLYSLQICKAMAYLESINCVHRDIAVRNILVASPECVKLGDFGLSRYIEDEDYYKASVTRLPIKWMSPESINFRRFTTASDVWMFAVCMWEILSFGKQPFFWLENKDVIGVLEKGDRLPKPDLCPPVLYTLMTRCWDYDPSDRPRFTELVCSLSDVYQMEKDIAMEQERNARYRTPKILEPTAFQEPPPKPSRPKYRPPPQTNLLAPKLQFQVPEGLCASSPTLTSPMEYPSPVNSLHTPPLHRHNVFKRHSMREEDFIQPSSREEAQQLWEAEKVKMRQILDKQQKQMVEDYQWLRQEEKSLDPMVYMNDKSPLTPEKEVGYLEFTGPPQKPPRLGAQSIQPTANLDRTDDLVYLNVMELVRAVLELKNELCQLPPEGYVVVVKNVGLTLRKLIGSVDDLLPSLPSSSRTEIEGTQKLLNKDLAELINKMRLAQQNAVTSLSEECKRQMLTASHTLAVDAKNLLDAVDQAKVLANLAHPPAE
UniProt O75928, sequence (O75928 whole entry, looked up): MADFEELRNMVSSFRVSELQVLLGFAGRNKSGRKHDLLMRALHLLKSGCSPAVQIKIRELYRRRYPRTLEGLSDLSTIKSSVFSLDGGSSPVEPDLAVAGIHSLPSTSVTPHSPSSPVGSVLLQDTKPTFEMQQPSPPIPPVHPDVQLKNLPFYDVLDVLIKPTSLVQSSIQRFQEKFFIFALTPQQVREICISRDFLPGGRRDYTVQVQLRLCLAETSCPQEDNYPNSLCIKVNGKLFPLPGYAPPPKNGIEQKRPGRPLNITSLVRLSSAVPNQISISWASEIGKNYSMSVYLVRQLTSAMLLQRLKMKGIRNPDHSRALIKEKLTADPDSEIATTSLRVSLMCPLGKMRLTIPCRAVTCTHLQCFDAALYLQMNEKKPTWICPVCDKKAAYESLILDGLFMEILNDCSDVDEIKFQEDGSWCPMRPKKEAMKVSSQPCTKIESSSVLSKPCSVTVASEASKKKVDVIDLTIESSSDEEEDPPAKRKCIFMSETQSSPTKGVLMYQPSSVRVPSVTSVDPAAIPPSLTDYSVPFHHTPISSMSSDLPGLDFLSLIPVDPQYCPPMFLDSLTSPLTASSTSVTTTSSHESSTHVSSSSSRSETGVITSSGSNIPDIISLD

PCIF1 (UniProt Q9H4Z3): the log2 fold change in test [1] was -0.018; with vorinostat, -0.011; in the test with silmitasertib it was 0.112; in test [2] it was 0.036; in the test with entospletinib, 0.085.

On to PFKFB2 (UniProt O60825), for which the log2 fold change in test [1] is -0.007; with vorinostat it was -0.39 (active); with silmitasertib, 0.033; in test [2], 0.026; with entospletinib it was 0.018.

For POGK (UniProt Q9P215), the log2 fold change in test [1] is 0.018; with vorinostat, -0.173; in the test with silmitasertib it was 0.002; in test [2], -0.083; with entospletinib it was 0.3.

On to PUM1 isoform 3 (UniProt Q14671), for which the log2 fold change was 0.027 in test [1]; -0.192 with vorinostat; 0 in the test with silmitasertib; -0.004 in test [2]; -0.009 with entospletinib.

For the target PCBP2 (UniProt H3BRU6), the log2 fold change in test [1] is 0.139; in the test with vorinostat it was -0.662 (active); in the test with silmitasertib it was -0.102; in test [2] it was -0.053; in the test with entospletinib, 0.061.

In the case of PIAS2 (UniProt O75928), the log2 fold change was 0.469 (active) in test [1]; -0.334 (active) with vorinostat; -0.091 with silmitasertib; -0.054 in test [2]; 0.01 with entospletinib.

As for PPP2R5C isoform 4 (UniProt Q13362), the log2 fold change in test [1] was 0.075; in the test with vorinostat it was 0.082; with silmitasertib, -0.067; in test [2], 0.074; with entospletinib it was -0.012.

Consider PTK2B (UniProt Q14289), for which the log2 fold change in test [1] is 0.016; with vorinostat, -0.339 (active); with silmitasertib, 0.021; in test [2] it was -0.088; with entospletinib, -0.002.

For PCBD2 (UniProt Q9H0N5), the log2 fold change in test [1] was 0.008; with vorinostat it was 0.034; with silmitasertib, 0.01; in test [2], -0.006; in the test with entospletinib, 0.003.
